# Laboratory results: PubChem BioAssay (Tox21)
# A number with no mark means an inactive call. Records with an inconclusive call do not appear. A call without a number means that no potency is given here. Activity calls are given as the source filed them. Unless noted, the call rests on the fitted dose curve; in most records, active means well fitted curve in the direction sought with a large enough effect in the repeat runs; inconclusive means weak or mixed curves; inactive means no such curve, though single readings can be large; an effect the other way counts as inactive or inconclusive.
# Tests used:
# [1] = qHTS assay to identify small molecule antagonists of the retinoid acid receptor (RAR) signaling pathway - cell viability counter screen (AID 1159551); further: nearly all actives have a fitted effect of over 35% in size
# Outline: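 Following overnight attachment, C3RL4 reporter cells received DMSO-dissolved compounds and then retinol (1 uM final). Six hours later at 37 C, ATP content was measured by CellTiter-Glo luminescence.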
# [2] = qHTS assay to identify small molecule antagonists of the retinoic acid receptor (RAR) signaling pathway (AID 1159552; further: nearly all actives have a fitted effect of over 50% in size)
# Outline: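 Using a RARE-driven luciferase construct in C3RL4 cells, retinol at 1 uM final provided the agonist stimulus while compounds were co-applied. After 6 hours at 37 C, luminescence was recorded to flag inhibitors of retinol signaling.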
# [3] = qHTS assay to identify small molecule agonists of the retinoic acid receptor (RAR) signaling pathway (AID 1159553); settings: C3RL4 RARE luciferase reporter, agonist, 6 h; activation: at 73.3 µM (top of the series); further: potency means the concentration at half of the fitted maximal effect
# Outline: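 Cell line C3RL4, RARE luciferase reporter. Treatment: compounds in DMSO, 6 hr, 37 C, 5% CO2, after overnight plating. Detection: luminescence, 30 min RT after reagent.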
# [4] = qHTS assay to identify small molecule antagonists of the estrogen related receptor (ERR) signaling pathway from Tox21 library - cell viability counter screen (AID 1224834); further: nearly all actives have a fitted effect of over 30% in size
# Outline: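 Viability readout (CellTiter-Fluor fluorescence, 30 min at 37 C) multiplexed with the ERR assay; cells treated 17.5 h at 37 C with compounds delivered in DMSO.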
# [5] = target: Luciferin 4-monooxygenase (Photinus pyralis) (UniProt P08659); assay: qHTS assay to identify small molecule inhibitors of firefly luciferase (AID 1224835); further: nearly all actives have a fitted effect of over 25% in size
# Outline: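 Biochemical qHTS: compounds run as interplate titrations against purified firefly enzyme, with D-luciferin and ATP each at its KM concentration. Light output recorded by CCD imaging.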
# [6] = qHTS assay to identify small molecule agonists of the constitutive androstane receptor (CAR) signaling pathway - cell viability counter screen (AID 1224836); further: nearly all actives have a fitted effect of over 45% in size
# Outline: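 Multiplexed viability check: HepG2-CYP2B6-hCAR cells, 15-point compound dosing, 0.75 uM PK11195 final, 23 h at 37 C, CellTiter-Fluor fluorescence.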
# [7] = qHTS assay to identify small molecule antagonists of the constitutive androstane receptor (CAR) signaling pathway - cell viability counter screen (AID 1224837); further: nearly all actives have a fitted effect of over 45% in size
# Outline: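 Fluorescence from CellTiter-Fluor served as the viability signal. Human hepatoma HepG2 cells stably bearing hCAR and CYP2B6-2.2kb received compound plus CITCO (50 nM final) for 23 hr.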
# [8] = qHTS assay to identify small molecule antagonists of the estrogen related receptor signaling pathway with the pleiotropic PPARgamma coactivator (PGC) from Tox21 10K library - cell viability counter screen (AID 1224840; active means well fitted cell-killing curve with a large enough effect in the repeat runs, not every such curve was filed as active; further: nearly all actives have a fitted effect of over 40% in size)
# Outline: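 Compounds in DMSO, alongside positive and negative controls, were pinned onto PGC/ERR cells (2,000 per well). Exposure lasted 17.5 hours at 37 C, followed by a 30-minute CellTiter-Fluor incubation and fluorescence reading.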
# [9] = target: Thyrotropin receptor (Homo sapiens) (UniProt P16473); assay: qHTS assay to identify small molecule agonists of the thyroid stimulating hormone receptor (TSHR) signaling pathway (AID 1224843; calls by dose curve; further: nearly all actives have a fitted effect of over 45% in size)
# Outline: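 Steps: seed 800 TSHR-HEK293 cells per well; add test compound and hold 30 min at ambient temperature; dispense cAMP-d2 then anti-cAMP cryptate; incubate 1 h at ambient; measure fluorescence intensity.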
# [10] = qHTS assay to identify small molecule agonists of the hypoxia (HIF-1) signaling pathway - cell viability counter screen (AID 1224844; calls by dose curve; further: nearly all actives have a fitted effect of over 50% in size)
# Outline: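 Luminescent ATP content (CellTiter-Glo, 30 min, room temperature) served as the viability measure in HRE-bla ME-180 cells exposed to compounds for 17 hrs in low-serum medium (0.5% dialyzed FBS).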
# [11] = qHTS assay to identify small molecule agonists of H2AX (AID 1224845; active means well fitted activation curve with a large enough effect in the signal ratio in the repeat runs, not every such curve was filed as active; the % refers to the signal ratio)
# Outline: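 Wild-type CHO-K1 cells, plated overnight, exposed 3hr at 37C to 15 concentrations (0.76% DMSO final). Lysed, then HTRF anti-pH2AX (S139) cryptate and anti-H2AX-d2 antibodies, 24 hr room temperature; 665/620 nm emission read.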
# [12] = qHTS assay to identify small molecule agonists of the hypoxia (HIF-1) signaling pathway (AID 1224846; active means well fitted activation curve with a large enough effect in the signal ratio in the repeat runs, not every such curve was filed as active; the % refers to the signal ratio)
# Outline: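 Measured by blue/green FRET after loading CCF4-AM: beta-lactamase expressed from a hypoxia response element in ME-180 cells. Test agents were delivered in DMSO and left 17 hrs; cells had been plated 5 hrs earlier in low-serum (0.5% dialyzed FBS) medium.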
# [13] = qHTS assay to identify small molecule agonists of H2AX - cell viability counter screen (AID 1224847; calls by dose curve; further: top concentration of the series differs between compounds; nearly all actives have a fitted effect of over 30% in size)
# Outline: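 After overnight plating of 1000 CHO-K1 cells per well, a 15-concentration compound series was applied for 3 hr at 37C. Luminescence from CellTiter-Glo, read following 30 min at room temperature, reflected cell viability.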
# [14] = target: Nuclear receptor subfamily 1 group I member 3 (Homo sapiens) (UniProt Q14994); assay: qHTS assay to identify small molecule antagonists of the constitutive androstane receptor (CAR) signaling pathway (AID 1224838);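 further: HepG2 cells stably expressing hCAR with CYP2B6 luciferase reporter stimulated by CITCO; nearly all actives have a fitted effect of over 40% in size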
# Outline: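 Quantitative HTS in double-stable HepG2-CYP2B6-hCAR cells. After 4 h plating, cells get compound (15 concentrations) and CITCO at 50 nM final, incubate 24 h at 37 C, then ONE-Glo luminescence is read.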
# [15] = qHTS assay to identify small molecule antagonists of the estrogen related receptor signaling pathway with the pleiotropic PPARgamma coactivator (PGC) from Tox21 10K library (AID 1224841; call rule not given here; further: actives are mostly falling curves and most rising ones were filed inactive; nearly all actives have a fitted effect of over 50% in size)
# Outline: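 Compound exposure ran 18 hours at 37 C in PGC/ERR cells (2,000/well) that had first rested 6 hours in a 37 C/5% CO2 incubator. Luciferase activity was then detected with One-Glo after a 30-minute room-temperature step.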
# [16] = qHTS assay to identify small molecule agonists of the estrogen related receptor signaling pathway with the pleiotropic PPARgamma coactivator (PGC) from Tox21 10K library (AID 1224842); further: nearly all actives have a fitted effect of over 15% in size
# Outline: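 PGC/ERR reporter cell line, 2,000 cells per well, incubated 6 h at 37 C before 23 nL compound in DMSO was added. After 18 h at 37 C, One-Glo luminescence read following 30 min at room temperature.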
# [17] = qHTS assay to identify small molecule antagonists of the estrogen related receptor (ERR) signaling pathway from Tox21 library (AID 1224848); further: nearly all actives have a fitted effect of over 50% in size
# Outline: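 Luminescent reporter read-out (ONE-Glo) from NTP's ERR cell line after 18 h treatment at 37 C with DMSO-dissolved Tox21 compounds; cells pre-plated 6 h beforehand at 2,000 per well.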
# [18] = qHTS assay to identify small molecule agonists of the estrogen related receptor (ERR) signaling pathway from Tox21 library (AID 1224849; calls by dose curve; further: nearly all actives have a fitted effect of over 15% in size)
# Outline: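 We plated ERR reporter cells, waited 6 h, added compounds in DMSO by pin tool and incubated them 18 h at 37 C. ONE-Glo was then added and luminescence read after 30 min.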
# Chain of Nuclear receptor subfamily 1 group I member 3 (Homo sapiens) (Q14994 whole entry, looked up): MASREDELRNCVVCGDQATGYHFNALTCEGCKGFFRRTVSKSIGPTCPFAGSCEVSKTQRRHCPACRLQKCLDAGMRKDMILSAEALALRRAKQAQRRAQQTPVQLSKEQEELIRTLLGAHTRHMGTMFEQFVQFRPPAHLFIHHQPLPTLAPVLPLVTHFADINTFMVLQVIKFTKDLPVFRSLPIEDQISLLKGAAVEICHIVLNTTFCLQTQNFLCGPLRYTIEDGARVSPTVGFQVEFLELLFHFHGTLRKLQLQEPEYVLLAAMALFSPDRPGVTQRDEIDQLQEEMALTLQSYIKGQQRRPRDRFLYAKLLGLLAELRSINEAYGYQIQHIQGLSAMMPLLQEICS
# Chain of Thyrotropin receptor (Homo sapiens) (P16473 whole entry, looked up): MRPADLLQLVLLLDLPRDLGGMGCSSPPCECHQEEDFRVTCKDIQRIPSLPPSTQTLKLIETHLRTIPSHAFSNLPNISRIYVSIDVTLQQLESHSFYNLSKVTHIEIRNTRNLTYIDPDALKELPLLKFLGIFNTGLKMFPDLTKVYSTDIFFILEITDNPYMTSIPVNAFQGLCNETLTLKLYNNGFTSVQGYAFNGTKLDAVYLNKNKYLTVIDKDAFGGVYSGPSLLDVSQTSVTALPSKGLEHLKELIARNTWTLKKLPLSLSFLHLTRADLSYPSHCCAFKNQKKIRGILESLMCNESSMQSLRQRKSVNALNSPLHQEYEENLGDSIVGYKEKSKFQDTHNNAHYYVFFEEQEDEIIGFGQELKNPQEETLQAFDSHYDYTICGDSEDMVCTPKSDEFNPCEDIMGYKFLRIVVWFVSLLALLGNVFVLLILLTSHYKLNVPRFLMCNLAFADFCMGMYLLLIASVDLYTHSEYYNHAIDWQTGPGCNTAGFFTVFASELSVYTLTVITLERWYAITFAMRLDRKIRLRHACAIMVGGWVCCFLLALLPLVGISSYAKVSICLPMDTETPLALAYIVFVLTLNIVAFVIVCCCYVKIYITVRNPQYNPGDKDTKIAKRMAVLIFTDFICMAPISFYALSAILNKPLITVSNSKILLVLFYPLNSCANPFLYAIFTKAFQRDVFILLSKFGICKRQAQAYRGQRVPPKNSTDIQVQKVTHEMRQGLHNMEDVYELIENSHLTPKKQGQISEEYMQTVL
# Chain of Luciferin 4-monooxygenase (Photinus pyralis) (P08659 whole entry, looked up): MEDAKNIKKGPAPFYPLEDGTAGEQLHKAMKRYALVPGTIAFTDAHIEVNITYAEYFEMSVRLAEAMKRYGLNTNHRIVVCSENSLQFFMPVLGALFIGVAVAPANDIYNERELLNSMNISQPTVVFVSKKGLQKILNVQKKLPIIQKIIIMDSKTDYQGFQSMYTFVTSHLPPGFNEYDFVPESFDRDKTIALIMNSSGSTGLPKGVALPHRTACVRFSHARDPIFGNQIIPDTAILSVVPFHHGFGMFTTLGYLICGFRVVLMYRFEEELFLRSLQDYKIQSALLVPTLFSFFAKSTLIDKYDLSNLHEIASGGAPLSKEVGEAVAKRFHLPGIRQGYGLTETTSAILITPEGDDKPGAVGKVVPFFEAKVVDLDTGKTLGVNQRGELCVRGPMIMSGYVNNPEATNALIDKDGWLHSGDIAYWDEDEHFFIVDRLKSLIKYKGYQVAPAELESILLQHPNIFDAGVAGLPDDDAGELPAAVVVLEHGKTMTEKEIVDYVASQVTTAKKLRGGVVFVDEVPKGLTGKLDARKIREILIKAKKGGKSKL
smiles,measurement,setting,value
BrC/C=C/CBr,"activity change, negative = cytotoxicity",[1],3.13% [at 19 µM]
same,"activity, negative = inhibition",[2],22.9% [at 19 µM]
same,Potency,[3],inactive
same,"viability change, negative = cytotoxic",[4],0.661% [at 19 µM]
same,"activity change, negative = inhibition",[5],0.329% [at 23.6 µM]
same,"viability change, negative = cytotoxic",[6],0.935% [at 19 µM]
same,"activity change, negative = cytotoxicity",[7],-2.33% [at 19 µM]
same,"viability change, negative = cytotoxic",[8],5.69% [at 19 µM]
same,activation,[9],-9.51% [at 19 µM]
same,"activity change, negative = cytotoxicity",[10],-5.88% [at 15.8 µM]
same,activation (H2AX phosphorylation),[11],-0.0482% [at 31.6 µM]
same,activation,[12],-1.18% [at 15.8 µM]
same,"activity change, negative = cytotoxicity",[13],1.6% [at 31.6 µM]
OCCCCCCCl,outcome,[1],inactive
same,Potency,[2],inactive
same,Potency,[3],inactive
same,Potency,[4],inactive
same,Potency,[5],inactive
same,outcome,[6],inactive
same,Potency,[7],inactive
same,outcome,[8],inactive
same,outcome,[9],inactive
same,outcome,[10],inactive
same,outcome,[11],inactive
same,outcome,[12],inactive
same,Potency,[13],inactive
Cc1cc(C)cc([N+](=O)[O-])c1,outcome,[1],inactive
same,Potency,[2],inactive
same,Potency,[3],inactive
same,Potency,[5],inactive
same,outcome,[6],inactive
same,Potency,[7],inactive
same,outcome,[9],inactive
same,outcome,[10],inactive
same,outcome,[11],inactive
c1ccc(CNc2ncnc3nc[nH]c23)cc1,outcome,[1],inactive
same,Potency,[2],inactive
same,Potency,[3],inactive
same,Potency,[4],inactive
same,outcome,[8],inactive
same,outcome,[11],inactive
CC(=O)c1ccc(OCC(=O)N2CCCCC2)cc1,outcome,[1],inactive
same,Potency,[2],inactive
same,Potency,[3],13.3 µM (active)
same,Potency,[4],inactive
same,outcome,[6],inactive
same,Potency,[7],inactive
same,Potency,[14],inactive
same,outcome,[8],inactive
same,Potency,[15],inactive
same,outcome,[16],inactive
same,outcome,[9],inactive
same,outcome,[11],inactive
same,outcome,[12],inactive
same,Potency,[13],inactive
same,Potency,[17],inactive
CC(=O)N(CC(O)CO)c1c(I)c(C(=O)NCC(O)CO)c(I)c(C(=O)NCC(O)CO)c1I (stereo not given),outcome,[1],inactive
same,Potency,[2],inactive
same,Potency,[3],inactive
same,Potency,[4],inactive
same,Potency,[5],inactive
same,outcome,[6],inactive
same,Potency,[7],inactive
same,outcome,[8],inactive
same,outcome,[10],inactive
same,outcome,[11],inactive
CC(=O)OC(C(=O)c1ccccc1)c1ccccc1 (stereo not given),outcome,[1],inactive
same,Potency,[2],inactive
same,Potency,[3],inactive
same,Potency,[4],inactive
same,Potency,[5],inactive
same,outcome,[6],inactive
same,Potency,[7],inactive
same,Potency,[14],inactive
same,outcome,[8],inactive
same,outcome,[9],inactive
same,outcome,[10],inactive
same,Potency,[13],inactive
CCCCC(CC)CNC(=O)CC(C)OC(=O)CCC(=O)O (stereo not given),outcome,[1],inactive
same,Potency,[2],inactive
same,Potency,[3],29.8 µM (active)
same,outcome,[6],inactive
same,Potency,[7],inactive
same,Potency,[14],inactive
same,Potency,[15],inactive
same,outcome,[9],inactive
same,outcome,[10],inactive
same,outcome,[11],inactive
same,outcome,[12],inactive
same,Potency,[13],inactive
same,Potency,[17],inactive
CCCCCCCCCCCCCCCC(=O)NCCO,outcome,[1],inactive
same,Potency,[2],inactive
same,Potency,[4],inactive
same,Potency,[5],inactive
same,outcome,[6],inactive
same,Potency,[7],inactive
same,Potency,[14],inactive
same,Potency,[15],inactive
same,outcome,[16],inactive
same,outcome,[10],inactive
same,outcome,[11],inactive
same,Potency,[13],inactive
same,Potency,[17],inactive
same,outcome,[18],inactive
